A selection: hits, their analogues and other compounds. The true share with any hit is near 2.1%.
PD-1 reversal = activators reversing PD-1 mediated T-cell inhibition, primary screen, luminescence, primary human CD4 T cells, PD-L1 beads; CellTiter-Glo 96 h; 29,000 tested, under 10 active; AID 2316, 2010; activation, % (concentration not given with the values); call rule not given here;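 also: 0% = median vehicle wells and 100% = positive control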
ROS inducer = ROS inducers in U2OS cancer cells, primary screen, cell-based, H2DCF-DA fluorescence; U2OS ROS induction; ROS induction (% of piperlongumine), % at 10 µM; 2% of 46,000 active; AID 624156, 2012; in the data active = ROS induction above about 79%, passing the limit was not always enough; inconclusive = no clear call, values can overlap the other calls;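 also: 0% = DMSO vehicle median and 100% = reference compound median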
YB-1 expression = inhibitors of YB-1 gene expression, primary screen, cell-based, fluorescence | 0.37% of 30,000 active | delta delta Cp (YB-1 minus CDIP) (concentration not given with the values) | U2OS, qRT-PCR YB-1 vs CDIP delta delta Cp, 16 h; active compounds read high; zero = DMSO, each unit about twofold;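 active = delta delta Cp rounded down to an integer at or above 3, about 3 SD of DMSO wells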;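 also: higher means less YB-1 transcript or more CDIP transcript relative to DMSO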
* hit, by the source's call; ? = inconclusive; . = no result given.

SMILES	PD-1 reversal	ROS inducer	YB-1 expression
COc1cc(O)c2c(=O)c(-c3ccc(O)cc3)coc2c1	.	16.2	3.02*
CC1Cc2cc(S(=O)(=O)NN3CCOCC3)ccc2N1C(=O)C1CC1 (stereo not drawn)	.	-1.5	.
C[C@@H]1CCCCO[C@@H](CN(C)C(=O)Nc2ccccc2)[C@@H](C)CN([C@H](C)CO)C(=O)c2cc(NS(=O)(=O)c3cccs3)ccc2O1	0.2	9.3	0.288
CCS(=O)CCSc1nc(-c2ccc(Br)cc2)cc(-c2ccccc2)c1C#N (stereo not drawn)	.	166.4*	.
COC(=O)c1cc(C)sc1NC(=S)NCCc1ccccc1OC	1.3	.	.
C[C@@H]1CCCCO[C@H](CN(C)C(=O)Nc2ccc3c(c2)OCO3)[C@@H](C)CN([C@H](C)CO)C(=O)c2cc(NC(=O)Nc3ccccc3)ccc2O1	0.6	26.4	0.0413
Cc1ccc2cc3c(nc2c1)N(c1ccc(C(=O)NCc2ccco2)cc1)CC3	-1.2	17.8	-0.34
CC(C)(C)c1ccc(-c2cc3ccccn3c2)cc1	0.6	7.4	10.2*
CC(=O)OCC(=O)[C@@]1(O)[C@H](C)C[C@H]2[C@@H]3CCC4=CC(=O)C=C[C@]4(C)[C@@]3(F)[C@@H](O)C[C@@]21C	-2.7	8.7	0.233
O=C(O)c1ccc(CNC(=O)c2ccc(NC(=O)c3ccco3)cc2)cc1	2.3	98.7*	.
C[C@@H]1CCCCO[C@H](CN(C)C(=O)c2ccccc2)[C@@H](C)CN([C@H](C)CO)C(=O)c2cc(NC(=O)NC3CCCCC3)ccc2O1	1.9	20.9	0.0575
Cc1cc(C)c2nc(N3CCCC(C(=O)NC4CCCc5ccccc54)C3)sc2c1 (stereo not drawn)	.	-2.6	.
C=CCNC(=O)[C@@H]1[C@H]2C(=O)O[C@H](c3ccccc3)[C@H](c3ccccc3)N2[C@H](c2ccccc2OCCO)[C@@]12C(=O)N(C(=O)OCCOC)c1ccc(C#Cc3ccc(OC)cc3)cc12	.	33.9	-0.343
COc1ccc(C2=NN(S(C)(=O)=O)C(c3ccc(C)cc3)C2)cc1 (stereo not drawn)	0.0	32.9	0.0476
CC(NS(=O)(=O)c1ccccc1)C(=O)Nc1ccccc1Sc1ccccc1 (stereo not drawn)	1.3	4.0	.
COc1ccc(-c2c(C#N)c(SCC(=O)c3ccccc3)nc3c2C(=O)CC(C)(C)C3)cc1	.	138.3*	.
COc1ccc(-n2c(N)c(-c3nc4ccccc4s3)c3nc(C#N)c(C#N)nc32)cc1	.	153.1*	.
C[C@H](CO)N1C[C@H](C)[C@H](CN(C)C(=O)Nc2ccc(F)cc2)Oc2ncc(C#Cc3ccc(F)cc3)cc2C1=O	.	?	-0.373
CCS(=O)CCSc1nc(-c2ccc(C)cc2)cc(-c2ccccc2)c1C#N (stereo not drawn)	.	-7.9	.
N#Cc1c(N)nc(SCC(=O)c2ccc3ccccc3c2)c(C#N)c1-c1cccc(F)c1	.	22.9	.
O=C(CSCCO)Nc1ccc(F)cc1	1.3	-8.6	.
COc1ccccc1-n1c(SCC(=O)Nc2ccccc2C)nc2ccc(I)cc2c1=O	0.6	25.9	.
Cc1cc(C(=O)Nc2cccc3c2O[C@@H](CN(C)Cc2ccc(Oc4ccccc4)cc2)[C@H](C)CN([C@H](C)CO)C3=O)n(C)n1	-2.7	105.7*	-0.21
COc1ccc(C(=O)Cn2c3ccccc3n3nc(-c4ccccc4)nc23)cc1OC	-0.4	-2.8	.
COc1ccc(S(=O)(=O)N(C)C[C@H]2OCCCC[C@@H](C)Oc3ccc(NS(=O)(=O)c4ccc(Cl)cc4)cc3C(=O)N([C@H](C)CO)C[C@@H]2C)cc1	.	35.1	-0.231
SMILES	PD-1 reversal	ROS inducer	YB-1 expression
COc1cccc(NC(=O)N(C)C[C@@H]2OCc3cn(nn3)CCCC(=O)N([C@H](C)CO)C[C@H]2C)c1	.	107.7*	-0.231
CCn1c(SCC(=O)Nc2ccccc2)nc2ccc(I)cc2c1=O	-0.6	108.7*	.
[N-]=[N+]=NCc1ccccc1C[C@@]1(C(=O)N2CCCCC2)N=C(c2ccc(OCCCO)cc2)O[C@@H]1c1ccccc1	.	53.1	0.0364
Cc1ccc(CNC(=O)c2c[nH]n3c(=O)cc(CSc4ccc(Cl)cc4)nc23)cc1	.	-11.5	.
COc1ccc2[nH]c3c(=O)n(CCCCC(=O)Nc4ccccc4)c(=S)[nH]c3c2c1	.	10.4	.
Cc1cc(Cl)ccc1NC(=O)CN1CCC(C(N)=O)(N2CCCCC2)CC1	-0.9	-5.8	.
COc1ccc(S(=O)(=O)Nc2ccc3c(c2)C(=O)N([C@H](C)CO)C[C@H](C)[C@H](CN(C)S(=O)(=O)c2ccc(Cl)cc2)OCCCC[C@@H](C)O3)cc1	-7.1	91.5*	-0.0271
C[C@@H]1CCCCO[C@H](CN(C)CC2CCCCC2)[C@@H](C)CN([C@H](C)CO)C(=O)c2cc(NS(=O)(=O)c3ccccc3)ccc2O1	-5.2	119.0*	-0.612
Cc1ccc(S(=O)(=O)Nc2ccc3c(c2)C(=O)N([C@H](C)CO)C[C@H](C)[C@@H](CN(C)S(=O)(=O)c2c(C)noc2C)OCCCC[C@@H](C)O3)cc1	.	12.4	-0.242
Cc1cccc(NC(=O)CSc2n[nH]c(-c3ccccc3)n2)c1	0.9	-3.4	.
CN(C(=O)CSc1nc(N)c2c3c(sc2n1)CSC(C)(C)C3)c1ccccc1	-4.9	122.1*	.
CC(C)(C)Nc1nc(Cl)nc(N(C#N)CN2C(=O)c3ccccc3S2(=O)=O)n1	.	93.8*	.
O=C(C1CC(=O)N(c2ccc(OCc3ccccc3Cl)cc2)C1)N1CCOCC1 (stereo not drawn)	.	-1.6	.
CSC(=O)OCC1=C[C@H](O)[C@@H]2C(C(=O)O)=CO[C@@H](OC3OC(CO)C(O)C(O)C3O)[C@H]12 (stereo partly drawn)	1.8	-9.5	4.11*
CC1(C)Cc2c(sc3c2c(=O)n(Cc2ccccc2)c2nnc(SCC(=O)c4ccc(Br)cc4)n32)CO1	-1.0	-21.1	.
C[C@@H]1CCCCO[C@H](CN(C)C(=O)NC2CCCCC2)[C@@H](C)CN([C@H](C)CO)C(=O)c2cc(NS(=O)(=O)c3cccs3)ccc2O1	.	83.5*	-0.197
C[C@@H]1CCCCO[C@@H](CN(C)C(=O)C2CCCCC2)[C@@H](C)CN([C@H](C)CO)C(=O)c2cc(NS(=O)(=O)c3cccs3)ccc2O1	.	108.6*	-0.245
CCOc1ccc(-n2c(C)nc3cc(C(=O)NCc4ccccc4Cl)ccc32)cc1	.	-0.6	.
Cc1ccc(Cc2c(C)nc3c(C(=O)NC4CCCC4)cnn3c2C)cc1	.	42.3	.
CCNc1nc(NC(C)(C)C)nc(N(C#N)CC(=O)OC)n1	-1.3	-44.6	.
O=C(c1ccco1)N1CCN(Cc2ccc3c(c2)OCO3)CC1	.	-5.0	.
O=C(NCc1ccccn1)c1ccc(NC(=O)c2ccco2)cc1	2.4	-5.9	.
COc1cc(/C=C/C(=O)OCC[N+](C)(C)C)cc(OC)c1O	-1.6	-8.1	0.0373
Cc1noc(C)c1S(=O)(=O)N(C)C[C@H]1OCCCC[C@@H](C)Oc2ccc(NS(=O)(=O)c3ccc(Cl)cc3)cc2C(=O)N([C@H](C)CO)C[C@@H]1C	.	110.3*	0.526

Screening results as filed in PubChem BioAssay.
